Bioassay records (PubChem)
KCNQ2 pot – potentiators of rat KCNQ2 potassium channel | 310,000 tested, 0.54% active | B-score at 10 µM | CHO-K1 KCNQ2, FluxOR thallium flux fluorescence; hits give high values | O88943;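 active = fluorescence ratio B-score at least 3 SD of library B-scores, with initial fluorescence B-score within 3 of them, cut at about 5.3 in these data; same plate scores as AID 2156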;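 also: B-score of peak minus minimum over baseline fluorescence ratio after K+ and Tl+ stimulus; positive B-score means potentiation of KCNQ2 with more thallium influx and brighter signal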
Target sequence (O88943 whole entry, looked up): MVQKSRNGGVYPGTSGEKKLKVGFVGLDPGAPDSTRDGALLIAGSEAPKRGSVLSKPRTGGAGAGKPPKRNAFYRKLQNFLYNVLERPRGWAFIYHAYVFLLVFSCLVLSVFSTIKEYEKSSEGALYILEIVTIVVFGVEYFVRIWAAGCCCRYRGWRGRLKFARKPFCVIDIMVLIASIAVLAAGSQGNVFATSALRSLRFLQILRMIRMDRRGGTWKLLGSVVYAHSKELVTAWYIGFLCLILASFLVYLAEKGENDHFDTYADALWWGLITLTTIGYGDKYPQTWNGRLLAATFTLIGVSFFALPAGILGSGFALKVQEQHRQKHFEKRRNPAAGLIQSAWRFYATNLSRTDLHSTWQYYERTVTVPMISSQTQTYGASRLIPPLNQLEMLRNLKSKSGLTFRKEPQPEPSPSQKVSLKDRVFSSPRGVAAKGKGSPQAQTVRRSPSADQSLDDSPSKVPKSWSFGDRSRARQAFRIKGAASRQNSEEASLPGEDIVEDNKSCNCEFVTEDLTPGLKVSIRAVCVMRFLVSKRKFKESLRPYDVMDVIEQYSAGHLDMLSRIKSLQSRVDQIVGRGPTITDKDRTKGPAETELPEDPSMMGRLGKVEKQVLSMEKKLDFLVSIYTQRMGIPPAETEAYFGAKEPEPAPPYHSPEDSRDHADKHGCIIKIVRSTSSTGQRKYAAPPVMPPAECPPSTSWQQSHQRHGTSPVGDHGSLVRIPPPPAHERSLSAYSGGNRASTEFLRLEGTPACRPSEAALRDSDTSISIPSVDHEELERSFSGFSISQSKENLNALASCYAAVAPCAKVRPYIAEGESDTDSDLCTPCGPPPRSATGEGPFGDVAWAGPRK
KCNQ2 inh – KCNQ2 (rat) channel inhibition; O88943; CHO-K1 KCNQ2, FluxOR thallium flux, 20 min; hits give low values; B-score at 10 µM; 310,000 tested, 1.1% active; AID 2156;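 active = fluorescence ratio B-score at most minus 3 library SDs, with starting brightness B-score within 2 library SDs, cut at about -5.5 in these data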
Numbers without * were called inactive; i = inactive; nt = not tested or not shown. Sampled rows, rich in hits. Any-hit rate of the full collection: about 1.6%.

SMILES	KCNQ2 pot	KCNQ2 inh
CCOC(=O)c1cc2c(ccn2-c2ccc(F)cc2)n1CC(=O)NC(C)(C)C	-6.65	-6.65*
O=C(CCC1CCCC1)Nc1ccccc1-c1ccccc1	23.1*	i
CC(C)[C@H](NC(N)=O)C(=O)Nc1cccc(S(=O)(=O)N2CCOCC2)c1	nt	i
COCCn1c(-c2ccc(OC)cc2)cnc1N	nt	i
CC1(C)CC(=O)C(C2C3=C(CC(C)(C)CC3=O)Oc3c(Br)cc(Br)cc32)=C(O)C1 (stereo unspecified)	nt	i
Cc1ccccc1NS(=O)(=O)c1ccc(C(=O)NCC(c2ccco2)N2CCCCC2)cc1 (stereo unspecified)	-6.67	-6.67*
Cc1ccc(C)c2[nH]c(=O)c(C(c3nnnn3C3CCCC3)N3CCOCC3)cc12 (stereo unspecified)	-6.08	-6.08*
COC(=O)c1c(-c2ccc(C)cc2)csc1NC(=O)Cc1ccc(OC)c(OC)c1	-6.77	-6.77*
COc1ccc(NC(=O)NNC(=O)C(C)Oc2ccc3ccccc3c2)cc1 (stereo unspecified)	nt	i
Cc1onc(-c2c(Cl)cccc2Cl)c1CO/N=C(\C#N)c1c(Cl)cccc1Cl	-5.55	-5.55*
NS(=O)(=O)c1ccc(CCNCc2cc(Cl)ccc2OCc2ccccc2)cc1	1.72	i
CCN(CC)S(=O)(=O)c1ccc(N2CCN(CCOc3ccc(OC)cc3)CC2)nc1	1.25	i
CCc1nnc(NC(=O)c2cc(-c3cccnc3)nc3ccccc23)s1	1.04	i
COC(=O)c1ccc(OCC(O)CN2CCN(C(=O)c3ccco3)CC2)c(OC)c1 (stereo unspecified)	nt	i
O=S(=O)(Cc1ccccc1)N1CCN(Cc2ccc(F)cc2Cl)CC1	0.4	i
O=C(O)COc1ccccc1/C=N/NC(=O)c1cc2ccccc2cc1O	0.11	i
C=CCc1ccc(OCCn2cccc2C=O)c(OC)c1	7.61*	i
O=C(NCc1ccco1)c1nn2c(C(F)(F)F)cc(-c3cccs3)nc2c1Br	-6.76	-6.76*
COc1cccc2c1OC1(C)CC2NC(=O)N1c1cccc(C(=O)Nc2ccc3c(c2)OCCO3)c1 (stereo unspecified)	-6.72	-6.72*
CCN(CC)S(=O)(=O)c1cccc(NC(=O)COc2ccc(F)cc2Br)c1	-7.59	-7.59*
CNCc1c(C)nn(-c2ccccc2)c1C	10.3*	i
COC(=O)C(NC(=O)c1cccnc1Cl)C(C)C (stereo unspecified)	0.02	i
CC(C)(C)OC(=O)N1CCC[C@H]1C(=O)N/N=C/c1cccc2nccnc12	nt	i
Cc1ccc2oc(C(=O)N3CCN(Cc4nccn4C)CC3)c(C)c2c1	0.47	i
COC(=O)c1cc(NC(=O)c2cccc(C(F)(F)F)c2)c(=O)oc1C/C=N/OCc1cccc(Cl)c1Cl	-7.68	-7.68*
SMILES	KCNQ2 pot	KCNQ2 inh
Nc1c(-c2ccccc2)c(CSc2nc3ccccc3[nH]2)nn1-c1ccc(Cl)cc1	nt	i
CCOC(=O)NNC(=O)c1[nH]c2ccc(Br)cc2c1-c1ccccc1	-6.83	-6.83*
Cc1ccc(CN(Cc2ccccn2)C(=O)Nc2ccc(C)c(C)c2)cc1	-6.85	-6.85*
Cc1cc(Cl)ccc1OCC(=O)NC(=S)Nc1ccccc1N1CCOCC1	nt	i
COc1ccc(OCC(=O)Nn2c(-c3cccc(OC)c3)nc3ccccc3c2=O)cc1	nt	i
O=C(c1ccccn1)N1N=C2/C(=C/c3ccccc3)CCCC2C1c1ccccc1 (stereo unspecified)	nt	i
C=CCN(c1ccccc1C(=O)NCC(=O)O)S(=O)(=O)c1ccccc1C	nt	i
O=C(c1cnn2c(C(F)(F)F)cc(-c3ccc(F)cc3)nc12)N1CCc2ccccc2C1	-6.27	-6.27*
COc1ccc(-c2nc(NC(=O)c3[nH]c(C)c(C(C)=O)c3C)sc2C)cc1	-6.47	-6.47*
CSCCC(NC(=O)COc1ccccc1)C(=O)NC1CCC(C)CC1 (stereo unspecified)	nt	i
COc1ccc(C(=O)COc2ncnc3cc(Cl)ccc23)cc1	nt	i
Cc1ccc2[nH]c(C(=O)NN=C3CCCCC3)c(-c3ccccc3)c2c1	0.41	i
O=C(NCc1ccccc1Cl)C1(S(=O)(=O)c2ccc(Cl)cc2)CC1	-5.73	-5.73*
CCOc1ccccc1Oc1c(C)oc2cc(OC(=O)c3ccco3)ccc2c1=O	nt	i
COC(=O)c1cccc(NC(=O)c2cc(OC)c(OC)c(OC)c2Br)c1	nt	i
Cc1ccc(NC(=O)CN2C(=O)NC3(CCc4ccccc43)C2=O)cc1S(=O)(=O)N1CCCCC1 (stereo unspecified)	nt	i
C=CC[C@@H]1C=C[C@H](O/N=C/c2ccc(C(=O)N3[C@H](c4ccc(C)cc4)[C@@H](C)CC[C@H]3C(=O)OC)cc2)[C@@H](CO)O1	-6.08	-6.08*
Cc1cccc(NC(=O)c2nc[nH]c2C(=O)NCC(=O)OC(C)(C)C)c1	0.13	i
O=C(CSc1cn[nH]n1)Nc1ccc(Cl)cc1Cl	nt	i
O=C(NCc1cccnc1)c1ccc(NC(=O)c2cccc([N+](=O)[O-])c2)cc1	nt	i
C[C@@H](C(=O)NCCc1ccc(F)cc1)N1C(=O)N2CCc3c([nH]c4ccccc34)[C@@]2(C)C1=O	-6.3	-6.3*
Cc1cc(N/N=C2\CC(C)CC(C)(C)C2)nc2ccccc12 (stereo unspecified)	-5.57	-5.57*
COc1cc(CC(=O)NNC(=O)c2cc(C)oc2C)cc(OC)c1OC	nt	i
CCOc1ccc(CCNC(=O)C(C)N2C(=O)CC(C)(C)Sc3ccccc32)cc1 (stereo unspecified)	nt	i
CCN(CC)S(=O)(=O)c1ccc(C)c(NC(=O)COc2ccc(Cl)cc2Br)c1	0.05	i
SMILES	KCNQ2 pot	KCNQ2 inh
O=C(CSc1cccc[n+]1[O-])Nc1c(Br)cc([N+](=O)[O-])cc1Br	2.73	i
CC(C)c1ccc(COc2ccc(C(=O)N3CCOCC3)cc2)cc1	nt	i
CCC(=O)NCC(c1cccs1)N1CCOCC1 (stereo unspecified)	0.5	i
O=S(=O)(c1cccc(-c2nnc3n2CCCCC3)c1)N1CCCC1	nt	i
O=C(NCCCN1CCOCC1)c1cccnc1SCc1ccccc1Cl	0.06	i
O=C(CCN1CCCC1)c1cccs1	nt	i
CCN(Cc1ccccc1)S(=O)(=O)c1cc(C(=O)NC2CCCCCC2)ccc1OC	-6.78	-6.78*
N/C(CC1CC1(Cl)Cl)=N\OC(=O)c1ccccc1 (stereo unspecified)	-8.59	-8.59*
CSc1ccccc1NC(=O)CN(C)Cc1cccc(Cl)c1	nt	i
O=C(C[n+]1ccccc1)N/N=C/c1ccco1	0.64	i
O=[N+]([O-])c1cc2c(cc1C=Nc1ccccc1)OCO2	nt	i
COc1ccc([N+](=O)[O-])cc1NC(=O)C(C)Sc1nc(-c2ccccc2)cs1 (stereo unspecified)	nt	i
Cc1cc(OCC(=O)N2CCc3ccccc3C2)c2c(-c3ccccc3)cc(=O)oc2c1	-7.55	-7.55*
CCOC(=O)C1CC2CC(C1)CN(C(=O)C1CCCCC1)C2 (stereo unspecified)	nt	i
COc1ccc(/C=N/NC(=O)c2[nH]ncc2Br)c(OC)c1	nt	i
CCOC(=O)CSc1c(-c2ccc(Cl)cc2)[nH]c2ccccc12	nt	i
CCN(CC)C(=O)/C(=C\c1ccc2c(c1)OCO2)NC(=O)c1ccc(Br)cc1	-6.51	-6.51*
O=C(Cc1ccccc1)Oc1coc(CSc2ncccn2)cc1=O	nt	i
